According to the supplement of paper PMC8728848:
The full list was thinned out, with the strongest signals kept by preference.

Tests used:
Experiment in all cases: glycan array binding signal (z-score within array); higher = stronger binding
[1] = biological target: Fuc(a1-2)Gal(b1-4)GlcNAc(b1-3)Gal(b1-4)GlcNAc; conditions: glycan notation: IUPAC condensed, linker removed
Summary of the method: (§1)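 Arrays were curated from the Consortium for Functional Glycomics database, 3228 in total, and kept only where the protein sequence was available. Binding is expressed as a within-array Z-score. This score was averaged across arrays of the same protein sequence at different concentrations or buffers and across linkers, and negative values can be read as non-binding.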

[2] = biological target: Gal(b1-3)GalNAc(b1-3)Gal(b1-4)Glc; conditions: glycan notation: IUPAC condensed, linker removed
Summary of the method: as §1

[3] = biological target: Gal(b1-4)GlcNAc(b1-2)Man(a1-3)[Gal(b1-4)GlcNAc(b1-2)Man(a1-6)]Man(b1-4)GlcNAc(b1-4)GlcNAc; conditions: glycan notation: IUPAC condensed, linker removed
Summary of the method: as §1

[4] = biological target: GlcNAc(b1-2)Man(a1-3)[GlcNAc(b1-2)Man(a1-6)]Man(b1-4)GlcNAc(b1-4)GlcNAc; conditions: glycan notation: IUPAC condensed, linker removed
Summary of the method: as §1

[5] = biological target: GlcNAc(b1-3)Gal(b1-4)GlcNAc; conditions: glycan notation: IUPAC condensed, linker removed
Summary of the method: as §1

[6] = biological target: Man(a1-2)Man(a1-3)[Man(a1-3)[Man(a1-6)]Man(a1-6)]Man(b1-4)GlcNAc(b1-4)GlcNAc; conditions: glycan notation: IUPAC condensed, linker removed
Summary of the method: as §1

[7] = biological target: Man(a1-3)[Man(a1-6)]Man(b1-4)GlcNAc(b1-4)GlcNAc; conditions: glycan notation: IUPAC condensed, linker removed
Summary of the method: as §1

[8] = biological target: Neu5Ac(a2-6)Gal(b1-4)GlcNAc(b1-2)Man(a1-3)[Neu5Ac(a2-6)Gal(b1-4)GlcNAc(b1-2)Man(a1-6)]Man(b1-4)GlcNAc(b1-4)GlcNAc; conditions: glycan notation: IUPAC condensed, linker removed
Summary of the method: as §1

[9] = biological target: Neu5Ac(a2-6)Gal(b1-4)GlcNAc(b1-3)Gal(b1-4)[Fuc(a1-3)]GlcNAc(b1-3)Gal(b1-4)[Fuc(a1-3)]GlcNAc; conditions: glycan notation: IUPAC condensed, linker removed
Summary of the method: as §1

[10] = biological target: Neu5Ac(a2-6)GalNAc(b1-4)GlcNAc; conditions: glycan notation: IUPAC condensed, linker removed
Summary of the method: as §1

[11] = biological target: Fuc(a1-2)Gal(b1-4)GlcNAc(b1-3)Gal(b1-4)GlcNAc(b1-3)Gal(b1-4)GlcNAc; conditions: glycan notation: IUPAC condensed, linker removed; mutation: K176L
Summary of the method: as §1

[12] = biological target: Fuc(a1-2)[Gal(a1-3)]Gal(b1-3)GlcNAc(b1-2)Man(a1-3)[Fuc(a1-2)[Gal(a1-3)]Gal(b1-3)GlcNAc(b1-2)Man(a1-6)]Man(b1-4)GlcNAc(b1-4)GlcNAc; conditions: glycan notation: IUPAC condensed, linker removed; mutation: K176L
Summary of the method: as §1

[13] = biological target: Fuc(a1-2)[Gal(a1-3)]Gal(b1-4)GlcNAc(b1-2)Man(a1-3)[Fuc(a1-2)[Gal(a1-3)]Gal(b1-4)GlcNAc(b1-2)Man(a1-6)]Man(b1-4)GlcNAc(b1-4)GlcNAc; conditions: glycan notation: IUPAC condensed, linker removed; mutation: K176L
Summary of the method: as §1

[14] = biological target: Fuc(a1-2)[GalNAc(a1-3)]Gal(b1-4)GlcNAc; conditions: glycan notation: IUPAC condensed, linker removed; mutation: K176L
Summary of the method: as §1

[15] = biological target: Fuc(a1-2)[GalNAc(a1-3)]Gal(b1-4)GlcNAc(b1-3)Gal(b1-4)GlcNAc(b1-3)Gal(b1-4)GlcNAc; conditions: glycan notation: IUPAC condensed, linker removed; mutation: K176L
Summary of the method: as §1

[16] = biological target: Fuc(a1-3)[Gal(b1-4)]GlcNAc; conditions: glycan notation: IUPAC condensed, linker removed; mutation: K176L
Summary of the method: as §1

[17] = biological target: Fuc(a1-3)[GalNAc(b1-4)]GlcNAc; conditions: glycan notation: IUPAC condensed, linker removed; mutation: K176L
Summary of the method: as §1

[18] = biological target: Gal(a1-4)Gal(b1-3)GlcNAc(b1-2)Man(a1-3)[Gal(a1-4)Gal(b1-3)GlcNAc(b1-2)Man(a1-6)]Man(b1-4)GlcNAc(b1-4)GlcNAc; conditions: glycan notation: IUPAC condensed, linker removed; mutation: K176L
Summary of the method: as §1

[19] = biological target: Gal(a1-4)Gal(b1-4)Glc; conditions: glycan notation: IUPAC condensed, linker removed; mutation: K176L
Summary of the method: as §1

[20] = biological target: Gal(b1-3)GalNAc; conditions: glycan notation: IUPAC condensed, linker removed; mutation: K176L
Summary of the method: as §1

[21] = biological target: Gal(b1-3)GalNAc(b1-3)Gal(a1-4)Gal(b1-4)Glc; conditions: glycan notation: IUPAC condensed, linker removed; mutation: K176L
Summary of the method: as §1

[22] = biological target: Gal(b1-3)GlcNAc(b1-3)Gal(b1-4)GlcNAc(b1-6)[Gal(b1-3)GlcNAc(b1-3)]Gal(b1-4)Glc; conditions: glycan notation: IUPAC condensed, linker removed; mutation: K176L
Summary of the method: as §1

[23] = biological target: Gal(b1-3)[Fuc(a1-4)]GlcNAc(b1-3)Gal(b1-4)[Fuc(a1-3)]GlcNAc; conditions: glycan notation: IUPAC condensed, linker removed; mutation: K176L
Summary of the method: as §1

[24] = biological target: Gal(b1-3)[GlcNAc(b1-6)]GalNAc; conditions: glycan notation: IUPAC condensed, linker removed; mutation: K176L
Summary of the method: as §1

[25] = biological target: Gal(b1-4)GalNAc(b1-3)[Fuc(a1-2)]Gal(b1-4)GlcNAc; conditions: glycan notation: IUPAC condensed, linker removed; mutation: K176L
Summary of the method: as §1

[26] = biological target: Gal(b1-4)GlcNAc(b1-2)Man(a1-6)[Man(a1-3)]Man(b1-4)GlcNAc(b1-4)GlcNAc; conditions: glycan notation: IUPAC condensed, linker removed; mutation: K176L
Summary of the method: as §1

[27] = biological target: Gal(b1-4)GlcNAc(b1-3)Gal(b1-4)Glc; conditions: glycan notation: IUPAC condensed, linker removed; mutation: K176L
Summary of the method: as §1

[28] = biological target: Gal(b1-4)GlcNAc(b1-3)Gal(b1-4)GlcNAc(b1-3)Gal(b1-4)GlcNAc; conditions: glycan notation: IUPAC condensed, linker removed; mutation: K176L
Summary of the method: as §1

[29] = biological target: Gal(b1-4)GlcNAc(b1-3)[Gal(b1-4)GlcNAc(b1-6)]GalNAc; conditions: glycan notation: IUPAC condensed, linker removed; mutation: K176L
Summary of the method: as §1

[30] = biological target: Gal(b1-4)GlcNAc(b1-6)[Gal(b1-3)]GalNAc; conditions: glycan notation: IUPAC condensed, linker removed; mutation: K176L
Summary of the method: as §1

[31] = biological target: Gal3S6S(b1-4)GlcNAc6S; conditions: glycan notation: IUPAC condensed, linker removed; mutation: K176L
Summary of the method: as §1

[32] = biological target: Gal6S(b1-4)Glc; conditions: glycan notation: IUPAC condensed, linker removed; mutation: K176L
Summary of the method: as §1

[33] = biological target: GalNAc(a1-3)GalNAc; conditions: glycan notation: IUPAC condensed, linker removed; mutation: K176L
Summary of the method: as §1

[34] = biological target: GlcNAc(a1-4)Gal(b1-3)GlcNAc; conditions: glycan notation: IUPAC condensed, linker removed; mutation: K176L
Summary of the method: as §1

[35] = biological target: GlcNAc(a1-4)Gal(b1-4)GlcNAc(b1-3)Gal(b1-4)GlcNAc(b1-3)Gal(b1-4)GlcNAc; conditions: glycan notation: IUPAC condensed, linker removed; mutation: K176L
Summary of the method: as §1

[36] = biological target: GlcNAc(b1-3)Gal(b1-4)Glc; conditions: glycan notation: IUPAC condensed, linker removed; mutation: K176L
Summary of the method: as §1

[37] = biological target: Kdn(a2-3)Gal(b1-4)[Fuc(a1-3)]GlcNAc; conditions: glycan notation: IUPAC condensed, linker removed; mutation: K176L
Summary of the method: as §1

[38] = biological target: Man(a1-2)Man(a1-3)Man; conditions: glycan notation: IUPAC condensed, linker removed; mutation: K176L
Summary of the method: as §1

[39] = biological target: Man(a1-2)Man(a1-6)[Man(a1-3)]Man(a1-6)[Man(a1-2)Man(a1-2)Man(a1-3)]Man(b1-4)GlcNAc(b1-4)GlcNAc; conditions: glycan notation: IUPAC condensed, linker removed; mutation: K176L
Summary of the method: as §1

[40] = biological target: Neu5Ac(a2-3)Gal(b1-3)GalNAc; conditions: glycan notation: IUPAC condensed, linker removed; mutation: K176L
Summary of the method: as §1

[41] = biological target: Neu5Ac(a2-3)Gal(b1-3)GlcNAc(b1-3)Gal(b1-4)GlcNAc; conditions: glycan notation: IUPAC condensed, linker removed; mutation: K176L
Summary of the method: as §1

[42] = biological target: Neu5Ac(a2-6)Gal(b1-4)GlcNAc(b1-2)Man(a1-3)[Gal(b1-4)GlcNAc(b1-2)Man(a1-6)]Man(b1-4)GlcNAc(b1-4)GlcNAc; conditions: glycan notation: IUPAC condensed, linker removed; mutation: K176L
Summary of the method: as §1

[43] = biological target: Neu5Gc(a2-3)Gal(b1-3)[Fuc(a1-4)]GlcNAc; conditions: glycan notation: IUPAC condensed, linker removed; mutation: K176L
Summary of the method: as §1

B1: Tulipa lectin C-1 (Tulipa hybrid) (protein)
chain: MGMALVVALAVALASTVAGQQNVLLSGNTLANEESLSYGSVKFIMQNDCNLVLYGGGFQSNTASNGKKCTLTLNNNGHLIINDGLTGRVVWRNSNAQNPVGRYAAVLRPAPGTADVAIYGPAIWSTNDEFSYQESGVVPHKLGRETPNLPRMQNLLFSGQTLYGTDGMLSSNDGSTTFELSKCQLSLSLGNEVKWKVAPTVENGKENYCHVRLDHRGHLSLLNDDNVVLFRSIPTNGVEPPIGDYVLIVEKGAGYIYGPPIWNTYDNRRYKVASA
- glycan array binding signal (z-score) [1]: -0.2
- glycan array binding signal (z-score) [2]: -0.226
- glycan array binding signal (z-score) [3]: 5.37
- glycan array binding signal (z-score) [4]: 4.39
- glycan array binding signal (z-score) [5]: -0.23
- glycan array binding signal (z-score) [6]: -0.179
- glycan array binding signal (z-score) [7]: 4.98
- glycan array binding signal (z-score) [8]: 5.26
- glycan array binding signal (z-score) [9]: -0.093
- glycan array binding signal (z-score) [10]: -0.003

B2: Gal 3 (Homo sapiens), P17931 (protein)
chain: MADNFSLHDALSGSGNPNPQGWPGAWGNQPAGAGGYPGASYPGAYPGQAPPGAYPGQAPPGAYHGAPGAYPGAPAPGVYPGPPSGPGAYPSSGQPSAPGAYPATGPYGAPAGPLIVPYNLPLPGGVVPRMLITILGTVKPNANILDFQRGNDVAFHFNPRFNENNRRVIVCNTLLDNNWGREERQSVFPFESGKPFKIQVLVEPDHFKVAVNDAHLLQYNHRVKKLNEISKLGISGDIDLTSASYTMI
- glycan array binding signal (z-score) ([1]; mutation: K176L): 5.06
- glycan array binding signal (z-score) [11]: 5.51
- glycan array binding signal (z-score) [12]: 5.21
- glycan array binding signal (z-score) [13]: 7.87
- glycan array binding signal (z-score) [14]: 0.393
- glycan array binding signal (z-score) [15]: 5.28
- glycan array binding signal (z-score) [16]: -0.265
- glycan array binding signal (z-score) [17]: -0.262
- glycan array binding signal (z-score) [18]: -0.258
- glycan array binding signal (z-score) [19]: -0.267
- glycan array binding signal (z-score) [20]: -0.269
- glycan array binding signal (z-score) [21]: -0.262
- glycan array binding signal (z-score) [22]: 0.682
- glycan array binding signal (z-score) [23]: -0.273
- glycan array binding signal (z-score) [24]: -0.27
- glycan array binding signal (z-score) [25]: -0.267
- glycan array binding signal (z-score) [26]: -0.271
- glycan array binding signal (z-score) [27]: 1.53
- glycan array binding signal (z-score) [28]: 5.22
- glycan array binding signal (z-score) [29]: -0.256
- glycan array binding signal (z-score) [30]: -0.268
- glycan array binding signal (z-score) [31]: -0.261
- glycan array binding signal (z-score) [32]: -0.27
- glycan array binding signal (z-score) [33]: -0.27
- glycan array binding signal (z-score) [34]: -0.259
- glycan array binding signal (z-score) [35]: 5.87
- glycan array binding signal (z-score) [36]: -0.271
- glycan array binding signal (z-score) [37]: -0.27
- glycan array binding signal (z-score) [38]: -0.268
- glycan array binding signal (z-score) [39]: -0.263
- glycan array binding signal (z-score) [40]: -0.269
- glycan array binding signal (z-score) [41]: 0.372
- glycan array binding signal (z-score) [42]: -0.267
- glycan array binding signal (z-score) [43]: -0.272
